Our source for the inhibition values is PubChem BioAssay AID602438 (Sanford-Burnham Center for Chemical Genomics, 2012).

Structures are written as SMILES. Out of some 360,000 compounds screened, about 3,100 (0.86%) were called active. The entries come from a sample that favours actives as a whole. Values without a mark were called inactive.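 The calls were made as follows: active = inhibition or corrected inhibition above about 18%, plus a signal ratio from 0.5 to 1.5 (limit read from the data, passing the limit was not always enough); inactive = the rest.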

Sequence of Neuropilin-1 (Homo sapiens) (O14786 whole entry, looked up): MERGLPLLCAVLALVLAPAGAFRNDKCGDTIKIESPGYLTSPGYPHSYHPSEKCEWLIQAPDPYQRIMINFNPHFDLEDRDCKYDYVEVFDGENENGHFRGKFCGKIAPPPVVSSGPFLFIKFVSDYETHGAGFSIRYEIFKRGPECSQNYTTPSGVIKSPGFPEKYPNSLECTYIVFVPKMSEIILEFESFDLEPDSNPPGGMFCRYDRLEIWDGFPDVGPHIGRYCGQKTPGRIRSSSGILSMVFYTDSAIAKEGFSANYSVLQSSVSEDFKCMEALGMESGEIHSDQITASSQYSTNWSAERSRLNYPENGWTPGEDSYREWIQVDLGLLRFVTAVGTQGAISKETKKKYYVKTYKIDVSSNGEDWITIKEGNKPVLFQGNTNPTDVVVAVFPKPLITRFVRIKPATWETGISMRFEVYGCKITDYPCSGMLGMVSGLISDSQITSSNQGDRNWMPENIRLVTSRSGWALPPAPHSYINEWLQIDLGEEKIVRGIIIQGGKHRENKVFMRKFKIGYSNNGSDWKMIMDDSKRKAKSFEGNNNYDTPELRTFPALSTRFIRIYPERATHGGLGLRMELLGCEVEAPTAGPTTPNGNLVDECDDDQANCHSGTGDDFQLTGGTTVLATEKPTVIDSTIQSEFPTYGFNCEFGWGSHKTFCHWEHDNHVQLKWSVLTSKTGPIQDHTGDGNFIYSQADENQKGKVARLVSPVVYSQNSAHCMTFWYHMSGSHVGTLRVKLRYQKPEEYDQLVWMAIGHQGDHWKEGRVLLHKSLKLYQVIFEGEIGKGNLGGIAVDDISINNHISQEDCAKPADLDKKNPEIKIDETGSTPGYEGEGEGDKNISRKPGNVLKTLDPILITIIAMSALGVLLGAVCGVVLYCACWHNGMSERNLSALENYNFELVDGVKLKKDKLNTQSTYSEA

This assay addresses Neuropilin-1 (Homo sapiens) (UniProt O14786). As to the kind of experiment: NRP-1/CendR peptide interaction modulators – biochemical, fluorescence polarization, uHTS, primary screen (AID 602438). The settings on record: FAM-RPARPAR peptide binding to NRP-1, fluorescence polarization; at 25 µM; active compounds read high. On the technique in general: Fluorescence polarisation rises when a labelled molecule tumbles more slowly, as on binding a larger partner.
Take `COC(=O)C1(C(=O)OC)C/C=C\CN(S(=O)(=O)c2ccccc2[N+](=O)[O-])CCC1`: the inhibition is 4.4%.

With `Cc1ccc(OCc2nnc(NC(=O)OCC(C)C)s2)cc1`, the inhibition is 19.5% (active).

On to `COc1ccc(CNC(=O)C2CCN(C(=O)c3ccco3)CC2)cc1`, for which the inhibition is -1%.

As to `CCCCn1nnnc1C(c1ccccc1)N1CCN(c2ccccc2OC)CC1` (stereo not given), the inhibition is -6.7%.

On to `Cc1cccc(C(=O)Nc2ccccc2C(=O)NCc2cccnc2)c1`, for which the inhibition was 3.7%.

In the case of `O=c1ccc(S(=O)(=O)N2CCCC2)cn1Cc1nc(-c2ccccc2)no1`, the inhibition is 3.3%.

As for `O=[N+]([O-])c1cc2ccccc2nc1-c1ccccc1`, the inhibition is 20.7% (active).

On to `CCOC(=O)CCC(NC(=O)c1ccc(CNc2nc3cc(C(F)(F)F)ccc3nc2C(=O)OCC)cc1)C(=O)OCC` (stereo not given), for which the inhibition was -1.5%.

Consider `COc1ccc(Cl)cc1NC(=O)NC(C)C(C)(C)C` (stereo not given), for which the inhibition was -1.8%.

Regarding `Cn1nnnc1NCc1ccc(Cl)c(Cl)c1`, the inhibition is 12.8%.

For the compound `CCc1nnc(NC(=O)c2ccc(S(=O)(=O)NC3CCCCC3)cc2)s1`, the inhibition is -10.5%.

As to `CC[C@@]1(C(=O)OC)N[C@H](CN(C)C(C)=O)[C@@H]2C(=O)N(C)C(=O)[C@@H]21`, the inhibition is -0.8%.

As to `CCCCN(C)CCNC(=O)C1CCCN(S(=O)(=O)c2cccc3nsnc23)C1` (stereo not given), the inhibition is -1.2%.

With `COc1ccc(CN2C3CCCC2CC(NC(=O)c2cccc(F)c2)C3)cc1` (stereo not given), the inhibition was -2.7%.

Consider `CCN(CC(=O)Nc1cc(Cl)ccc1C)C(=O)Cn1c(=O)cnc2ccccc21`, for which the inhibition was 9%.

For `Cc1ccc(C(CC(=O)O)NC(=O)c2ccc(S(=O)(=O)N3CCCC3)cc2)cc1` (stereo not given), the inhibition is -5.6%.

For `COc1ccc(-c2nonc2NC(=O)c2oc3ccc(F)cc3c2C)cc1OC`, the inhibition was 30.3% (active).

For the compound `O=C(COc1ccc(S(=O)(=O)NCCc2ccccc2)cc1)N1CCCC1`, the inhibition was 0.6%.

On to `O=C(C/C(=N\NC(=O)c1ccccc1Br)C(F)(F)F)c1cccs1`, for which the inhibition is 0%.

With `O=C(NCCCc1ccccc1)C1CCC(=O)N(CCc2ccc(Cl)cc2)C1` (stereo not given), the inhibition was 8.8%.

Take `CCN(CC(=O)Nc1c(F)cccc1F)C(=O)c1ccc(-c2ccccc2)cc1`: the inhibition was 4.3%.

In the case of `CC1O[C@@H](OC2C(O)C(C)O[C@H](OC(=O)[C@]34CCC(C)(C)C[C@H]3C3=CCC5[C@@]6(C)CC(O)C(O[C@@H]7OC(CO)C(O)[C@@H](O)[C@@H]7O)[C@@](C)(C(=O)O)C6CC[C@@]5(C)[C@]3(CO)CC4)C2O[C@H]2OC(C)[C@@H](O[C@@H]3OCC(O[C@@H]4OC(CO)C(O)[C@H](O)C4O)[C@@H](O)[C@@H]3O)[C@H](O)C2O)C(O)C(O)C1O` (stereo not given in full), the inhibition was 36.2% (active).

Regarding `Cc1ccc(S(=O)(=O)NC(=O)c2cccc(C)c2)cc1`, the inhibition is -0.5%.

In the case of `COC(C[C@@H](O)[C@H](C)[C@H](O)COCc1ccccc1)OC`, the inhibition is 18.6% (active).

Turning to `Cc1ccc(S(=O)(=O)N2CCN(S(=O)(=O)N3CCOCC3)CC2)cc1`, the inhibition is 0%.

`C=C(C)C1CC=C(C)/C(=N\NC(=O)CNc2ccccc2OC)C1` (stereo not given): the inhibition was 20.9% (active).

Take `O=c1cc(Cl)c2ccccc2n1-c1ccccc1`: the inhibition is 0%.

Consider `CCCOc1ccc(CNC(=O)C2CCN(c3nn4c(=O)cc(C)nc4s3)CC2)cc1`, for which the inhibition is -7.5%.

`Cn1c(CCC(=O)Nc2ccccc2F)nnc1SCC(=O)Nc1ccccc1Cl`: the inhibition was -3.9%.

For `CCN(CC)N=Nc1cccc(NC(C)=O)c1`, the inhibition was 1.7%.

`COc1ccc(NS(=O)(=O)c2ccc(Oc3c(C#N)cccc3C#N)cc2)cc1`: the inhibition is 6.6%.

For the compound `O=C1N[C@H](Cc2c[nH]c3ccccc23)COC(=O)[C@H](Cc2ccc(F)cc2)C/C=C\C[C@H]1CC(=O)N(CCO)Cc1ccccc1`, the inhibition was 22.7% (active).

As for `Cc1nc(C(F)(F)F)ccc1C(=O)N1CCC1(C)C(=O)NS(=O)(=O)c1ccccc1Cl` (stereo not given), the inhibition is 13.8%.

As for `C[C@H]1CN([C@@H](C)CO)C(=O)Cc2cc(NC(=O)Cc3ccccc3)ccc2O[C@H]1CN(C)S(=O)(=O)c1cccs1`, the inhibition was 0.6%.

Turning to `Cc1ccc(CC2CC(=O)N(c3cc(C)ccc3C)C2=O)cc1` (stereo not given), the inhibition was 50% (active).

Turning to `Nc1cccc(OCCCCCOc2cccc(N)c2)c1`, the inhibition is 7%.

As to `COc1ccccc1N(CC(=O)N1CCCCC1)S(=O)(=O)c1ccccc1`, the inhibition was -3.8%.

`O=C(N/N=C/c1ccc(Br)o1)c1cncc(Br)c1`: the inhibition is 2.7%.

With `CC(C)Oc1ccc(CCC(=O)NNC(=S)NCc2ccccc2)cc1`, the inhibition is 37.4% (active).

With `CCCNC(=O)c1cc2c(c(-c3cccc(-c4ccc(C#N)cc4)c3)n1)[C@@H](CCO)N(C(=O)CC)C2`, the inhibition was 8.8%.

On to `Cc1noc(C)c1CSc1nnc2ccc3ccccc3n12`, for which the inhibition was 10.5%.

As for `CC1OC2C(OC1C)N(S(C)(=O)=O)CCN2S(C)(=O)=O` (stereo not given), the inhibition was -3.5%.

For `CC(C)c1ccc(S(=O)(=O)N2CCN(C(=O)c3ccc(N4CCCC4)c([N+](=O)[O-])c3)CC2)cc1`, the inhibition was 6.8%.

Regarding `COc1cc(C2c3cc4c(cc3C(O)C3COC(=O)C23)OCO4)cc(OC)c1OC` (stereo not given), the inhibition is -3.6%.

For `C=C(C)C1CC=C(C)/C(=N/NC(=O)CCCNc2cccc(C)c2)C1` (stereo not given), the inhibition is 1.4%.

In the case of `N#Cc1cccc(CN2CCC(=O)N(CCO)CC2)c1`, the inhibition was 21.1% (active).

Take `CCOCCCn1c(SCC(=O)Nc2cc(OC)ccc2OC)nc2ccccc2c1=O`: the inhibition is 6.3%.

For the compound `CC(=O)N1c2ccc(S(=O)(=O)N3CCC(C(=O)NC4CCCCC4C)CC3)cc2CC1C` (stereo not given), the inhibition is 21.3% (active).

`O=C(CN(C(=O)c1csnn1)c1ccc(Br)cc1)NC1CCCC1`: the inhibition is 3.2%.

Regarding `COc1ccc(C(C(=O)NCc2ccccc2)n2c(=O)c(-c3ccccc3)nc3ccccc32)cc1` (stereo not given), the inhibition is -0.4%.

On to `CC(=O)N1c2ccc(S(=O)(=O)N3CCC(C(=O)NCc4ccc(F)cc4)CC3)cc2CC1C` (stereo not given), for which the inhibition is -3.5%.

Consider `CCCCNC(=O)C1(O)c2ccccc2NC(=O)N1c1ccc(Cl)cc1` (stereo not given), for which the inhibition is 3.9%.

In the case of `C/C=N/NC(=O)CCCC(=O)N/N=C/C`, the inhibition is 15%.

As to `CCOc1cc(/C=N/NC(=O)c2ccncc2)cc(Br)c1O`, the inhibition was 2.3%.

With `Cc1nn(C)c(Cl)c1CN1CCC(n2nccc2NC(=O)C2CCCC2)CC1`, the inhibition was -2.2%.

The term inhibition denotes the drop in the measured response relative to a control, in per cent.
